Experimental findings from PubChem BioAssay (Tox21) are described below.

Assay [1] is described as follows: cAMP Responsive Elements (CRE) small molecule antagonists, cell-based qHTS assay: qHTS cell viability counter screen (AID 2060913). Further: nearly all actives have a fitted effect of over 40% in size. Put shortly:
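Steps: cells plated and held 18 hrs at 37 C/5% CO2; compounds and NKH477 (0.25 uM final) added; 3 hrs incubation; reporter substrate read; CellTiter-Glo added to measure cytotoxicity by luminescence.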
On the technique in general: qHTS replaces the single test concentration by a dilution series.

Assay [2] can be described thus: cAMP Responsive Elements (CRE) small molecule agonists, cell-based qHTS assay: qHTS cell viability counter screen (AID 2060914). Further: nearly all actives have a fitted effect of over 50% in size. Summed up:
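Cytotoxicity was measured as ATP luminescence (CellTiter-Glo, 30 min at room temperature) in the same wells as the CRE-bla FRET read-out. HEK293T CRE-bla cells had 3 h compound exposure at 37C/5% CO2.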

Results filed as inconclusive are left out. Unmarked numbers belong to inactive results. Calls of active or inactive are those of the source. The call rests on the fitted dose curve; in most records, active means well fitted cell-killing curve with a large enough effect in the repeat runs; inconclusive means weak or mixed curves, or effect the other way; inactive means flat fitted curve, though single readings scatter.
On the % scale 0 is the no-effect control and ±100 the full control effect; potency means the concentration at half of the fitted maximal effect.

Turning to `CC[N+](C)(CC)CCOC(=O)C(O)(c1ccccc1)C1CCCCC1` (stereo not drawn), the Potency entry in assay [1] and in assay [2] was “inactive” each time.
In the case of `CCC1Nc2cc(Cl)c(S(N)(=O)=O)cc2S(=O)(=O)N1` (stereo not drawn), the Potency entry in assay [1] and in assay [2] was “inactive” in each case.
In the case of `c1ccc2sc(SSc3nc4ccccc4s3)nc2c1`, in assay [1], the viability change, negative = cytotoxic is 2.3% [at 18.9 µM]. Further, the activity change, negative = cytotoxicity in assay [2] was -2.25% [at 18.9 µM].
On to `O=C1CC(c2ccc(Cl)cc2)CC(=O)N1`, for which the Potency result in assay [1] and in assay [2] was “inactive” in each case.
`O=C(NCc1ncc(C(F)(F)F)cc1Cl)c1c(Cl)cccc1Cl`: the Potency result in assay [1] and in assay [2] was “inactive” throughout.
With `C[Si]1(C)O[Si](C)(C)O[Si](C)(C)O[Si](C)(C)O[Si](C)(C)O1`, the Potency entry in assay [1] and in assay [2] was “inactive” throughout.
For `CN1C[C@H]2c3ccccc3Oc3ccc(Cl)cc3[C@@H]2C1`, the Potency entry in assay [1] and in assay [2] was “inactive” each time.
With `O=C(O)Cc1cccc(-c2cc(CCCCCCc3ccc(O[C@H]4O[C@H](CO)[C@@H](O)[C@H](O)[C@@H]4O)c(-c4cccc(CC(=O)O)c4)c3)ccc2O[C@H]2O[C@H](CO)[C@@H](O)[C@H](O)[C@@H]2O)c1`, in assay [1], the viability change, negative = cytotoxic is 1.99% [at 0.349 µM]. The activity change, negative = cytotoxicity in assay [2] is 10.9% [at 0.349 µM].
Turning to `NCCCC[C@H](N[C@@H](CCc1ccccc1)C(=O)O)C(=O)N1CCC[C@H]1C(=O)O`, the Potency result in assay [1] and in assay [2] was “inactive” throughout.
Take `CN(C)CCc1c[nH]c2ccc(CS(=O)(=O)N3CCCC3)cc12`: the Potency result in assay [1] and in assay [2] was “inactive” each time.
Regarding `CC(=O)Nc1nnc(S(N)(=O)=O)s1`, the Potency result in assay [1] and in assay [2] was “inactive” in each case.
On to `COS(=O)(=O)O`, for which the Potency entry in assay [1] and in assay [2] was “inactive” in each case.
Regarding `Nc1cc(Cl)c([N+](=O)[O-])cc1O`, the Potency result in assay [1] and in assay [2] was “inactive” in each case.
`CC(=O)CC(C)C`: the Potency entry in assay [1] and in assay [2] was “inactive” each time.
With `CC1(C)OC[C@@H]2O[C@@]3(C(=O)O)OC(C)(C)O[C@H]3[C@@H]2O1`, the Potency entry in assay [1] and in assay [2] was “inactive” in each case.
For `Oc1ccc2c(c1)Cc1ccccc1-2`, the Potency result in assay [1] and in assay [2] was “inactive” in each case.
Take `CC(O)CCCCn1c(=O)c2c(ncn2C)n(C)c1=O` (stereo not drawn): the Potency result in assay [1] and in assay [2] was “inactive” each time.
Regarding `CCCN[C@H]1CCc2nc(N)sc2C1`, the Potency result in assay [1] and in assay [2] was “inactive” each time.
With `Cc1cc2nc(N)sc2cc1C`, the Potency result in assay [1] and in assay [2] was “inactive” throughout.
In the case of `CCCCNS(=O)(=O)c1ccc(C)cc1`, the Potency entry in assay [1] and in assay [2] was “inactive” in each case.
For the molecule `BrC(Br)C(Br)Br`, the Potency entry in assay [1] and in assay [2] was “inactive” throughout.
Regarding `O=C(NS(=O)(=O)/C=C/c1ccccc1)c1ccc(F)cc1Cl`, the Potency entry in assay [1] and in assay [2] was “inactive” throughout.
Regarding `CCCCCCOC(=O)c1ccccc1`, the Potency result in assay [1] and in assay [2] was “inactive” throughout.
For the molecule `BrCc1cccc(Oc2ccccc2)c1`, the Potency entry in assay [1] and in assay [2] was “inactive” each time.
In the case of `CCC/C=C/CO`, the Potency entry in assay [1] and in assay [2] was “inactive” throughout.
For the molecule `COC(=O)c1c(C)cc(O)c(C)c1O`, the Potency result in assay [1] and in assay [2] was “inactive” each time.
As to `Cc1cc(N)c2cc(NC(=O)Nc3ccc4nc(C)cc(N)c4c3)ccc2n1`, the Potency entry in assay [1] and in assay [2] was “inactive” throughout.
For `c1ccc(-c2nc[nH]c2-c2ccccc2)cc1`, the Potency entry in assay [1] and in assay [2] was “inactive” throughout.
With `COC(=O)N[C@H](C(=O)N[C@@H](Cc1ccccc1)[C@@H](O)CN(Cc1ccc(-c2ccccn2)cc1)NC(=O)[C@@H](NC(=O)OC)C(C)(C)C)C(C)(C)C`, the Potency result in assay [1] and in assay [2] was “inactive” each time.
As to `O=C1OC(O)C(C(Cl)Cl)=C1Cl` (stereo not drawn), the Potency entry in assay [1] and in assay [2] was “inactive” throughout.
Consider `NCCNCCN`, for which the Potency entry in assay [1] and in assay [2] was “inactive” each time.
As to `CC(C)C(=O)C(C)C`, the Potency entry in assay [1] and in assay [2] was “inactive” throughout.
For `CN(C)CCC=C1c2ccccc2CCc2ccccc21`, the Potency entry in assay [1] and in assay [2] was “inactive” throughout.
Regarding `CC(=O)c1ccc2ccc3ccccc3c2c1`, the Potency entry in assay [1] and in assay [2] was “inactive” throughout.
As to `BrCCCCCBr`, the Potency result in assay [1] and in assay [2] was “inactive” in each case.
`Oc1cccc2ccccc12`: the Potency result in assay [1] and in assay [2] was “inactive” each time.
Turning to `CC/C=C\CC/C=C/C(OCC)OCC`, the Potency entry in assay [1] and in assay [2] was “inactive” throughout.
Regarding `CC(C)(C)CC(C)(C)c1ccccc1O`, the Potency in assay [1] and in assay [2] was 61.4 µM (active) in each case.
Consider `COc1ccc2cc(CCC(C)=O)ccc2c1`, for which the Potency entry in assay [1] and in assay [2] was “inactive” in each case.
For `COC(=O)NN`, the Potency result in assay [1] and in assay [2] was “inactive” throughout.
`CCN(CC)c1cccc(O)c1`: the Potency result in assay [1] and in assay [2] was “inactive” throughout.
With `CCCCCCCC#N`, the Potency entry in assay [1] and in assay [2] was “inactive” throughout.
Consider `CCCCCCCCCCCCCC(=O)OCC(O)CO` (stereo not drawn), for which the Potency result in assay [1] and in assay [2] was “inactive” throughout.
`Nc1nc2ccccc2[nH]1`: the Potency entry in assay [1] and in assay [2] was “inactive” each time.
For the molecule `CC1=CC(C)C(C=O)C(C)C1` (stereo not drawn), the Potency result in assay [1] and in assay [2] was “inactive” throughout.
On to `CN1CCCN=C1COC(=O)C(O)(c1ccccc1)C1CCCCC1` (stereo not drawn), for which the Potency entry in assay [1] and in assay [2] was “inactive” each time.
On to `O=C(O)C(=O)Cc1c[nH]c2ccccc12`, for which the Potency entry in assay [1] and in assay [2] was “inactive” each time.
For the molecule `CN(C)CCCN1c2ccccc2Sc2ccccc21`, the Potency entry in assay [1] and in assay [2] was “inactive” each time.
With `CCOC(=O)c1ccccc1C`, the Potency result in assay [1] and in assay [2] was “inactive” throughout.
Consider `CC(=O)Oc1ccc([N+](=O)[O-])cc1CCl`, for which the Potency entry in assay [1] and in assay [2] was “inactive” in each case.
On to `CSc1c(Cl)c(Cl)c(Cl)c(Cl)c1Cl`, for which the Potency result in assay [1] and in assay [2] was “inactive” in each case.
With `CC(C)CC(=O)C1C(=O)c2ccccc2C1=O`, the Potency result in assay [1] and in assay [2] was “inactive” each time.
Consider `C=CC(=O)OCCOC1C2CCC1C1CC=CC12` (stereo not drawn), for which, in assay [1], the viability change, negative = cytotoxic is 9.26% [at 18.9 µM]. Moreover, the activity change, negative = cytotoxicity in assay [2] is -3.05% [at 18.9 µM].
For the molecule `CCCCCCCCCOS(=O)(=O)O`, the Potency entry in assay [1] and in assay [2] was “inactive” throughout.
As for `Oc1ccc2ccccc2c1`, the Potency result in assay [1] and in assay [2] was “inactive” each time.
For the molecule `CN1[C@@H]2CC(OC(=O)[C@H](CO)c3ccccc3)C[C@H]1[C@@H]1O[C@@H]12` (stereo partly drawn), the Potency result in assay [1] and in assay [2] was “inactive” in each case.
Regarding `N#CCCN(CCO)CCO`, the Potency result in assay [1] and in assay [2] was “inactive” each time.
With `CCC(C)CO` (stereo not drawn), the Potency result in assay [1] and in assay [2] was “inactive” throughout.
On to `c1cc2ccc3ccc4ccc5cccc6c(c1)c2c3c4c56`, for which the viability change, negative = cytotoxic in assay [1] is 18.5% [at 3.27 µM]. For the same molecule, the activity change, negative = cytotoxicity in assay [2] was -0.0627% [at 3.27 µM].
